Hits are enriched below; roughly 17% of the tested compounds scored in any of these assays.
DT40 TDP1 CPT – growth inhibition of DT40 Tdp1-/-;hTDP1 cells with camptothecin (screen for TDP1 inhibitors). chicken DT40 Tdp1-/-;hTDP1 cells + 20 nM CPT, ATP luminescence, 48 h. Potency, µM (series often up to 46.2 µM), inactives show at the top dose activity change, negative = growth inhibition, usual class: inhibitors. 420,000 tested, 12% active; note: % is set by controls: 0 for no effect and ±100 for the full control effect; nearly all actives have a fitted effect of over 55% in size
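Chicken DT40 Tdp1-/- cells complemented with human TDP1, 400 cells/well, exposed to compounds plus 20 nM camptothecin for at least 48 h at 37 C; viability read as ATP content by CellTiter-Glo luminescence.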
ATXN viability – reduces viability in counter-screen for ATXN expression inhibitors; 400,000 tested, 0.49% active; Potency, µM (series often up to 56.7 µM), actives largely listed as cytotoxic; S2 cells (HEK-293 line with an ATXN2-luciferase reporter) viability, CellTiter-Fluor protease fluorescence, 24 h; note: nearly all actives have a fitted effect of over 40% in size
TGFb inhibitor – TGF-b pathway inhibition | HepG2 CAGA-GFP TGF-b/SMAD3 reporter, GFP fluorescence, 18 h; TGF-beta stimulated, 500 pg/mL final | Potency, µM (highest dose often 46.1 µM), inactives show top-dose activity, negative = inhibition, actives largely listed as inhibitors | 410,000 tested, 1.2% active | AID 588855; note: % is set by controls: 0 for no effect and ±100 for the full control effect; nearly all actives have a fitted effect of over 65% in size
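Cell-based qHTS in HEPG2 carrying a CAGA-GFP Smad reporter; compounds added before 500 pg/mL final TGF-beta, 18 h incubation at 37 degrees C, GFP fluorescence quantified per cell by imaging cytometry.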
ATXN2 expr inh – ATXN2 expression inhibition. Potency, µM (top dose mostly 57 µM), without a hit: top-dose activity change, negative = inhibition, usual class: inhibitors. AID 1745845. 360,000 tested, 0.72% active. HEK-293 ATXN2-luciferase reporter, luminescence, 24 h; note: % is set by controls: 0 for no effect and ±100 for the full control effect; nearly all actives have a fitted effect of over 55% in size
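qHTS (up to 57 uM final) was run with 24 h compound exposure of reporter cells at 37 °C. Each well was multiplexed: SteadyGlo luminescence measured ATXN2-luciferase expression after a fluorogenic Gly-Phe-AFC viability readout (25 uM final).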
DT40 TDP1 no CPT – qHTS for Inhibitors of human tyrosyl-DNA phosphodiesterase 1 (TDP1): qHTS in cells in absence of CPT; DT40 Tdp1-/- hTDP1 cells, no CPT, ATP luminescence, 48 h; Potency, µM (top dose mostly 46.2 µM), for the others: top-dose activity change, negative = growth inhibition, actives largely listed as inhibitors; 420,000 tested, 15% active; AID 686978, 2013; note: % is set by controls: 0 for no effect and ±100 for the full control effect; nearly all actives have a fitted effect of over 55% in size
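A cellular qHTS used chicken DT40 cells lacking endogenous Tdp1 but carrying stably transfected human TDP1. Compounds were applied without camptothecin, and cell growth kinetics were judged by ATP-dependent luminescence after ≥48 hr.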
HepG2 viability – counter-screen for TGF-b inhibitors: cytotoxicity in HepG2 cells. HepG2 CAGA-GFP viability, ATP luminescence, 18 h. Potency, µM (doses to about 46.1 µM), without a hit: top-dose activity change, negative = cytotoxicity, most hits filed as cytotoxic. 410,000 tested, 0.76% active
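HepG2 CAGA-GFP cells (1000/well, DMEM with 1% FBS) received compound, then TGF-beta at 500 pg/mL final, and were incubated 18 hours at 37 degrees C. Viability was read by CellTiter-Glo luminescence. Media-only wells were set as complete cell-killing and DMSO as no toxicity.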
An asterisk follows results filed as active; ! = repeats disagree. Calls come from the whole dose curve; as a rule, active = well fitted curve in the direction sought with a large enough effect; inconclusive = small, poorly fitted or top-dose-only effect, or another doubt; inactive = no such curve, though single readings can be large; an effect the other way counts as inactive or inconclusive. Potency is the fitted concentration of half-maximal effect.

Results for CCOc1ccc(NC(=O)CC2C(=O)N(c3ccccc3)C(=O)N2Cc2ccco2)cc1 (centres undefined) ?
DT40 TDP1 CPT: -4%; ATXN viability: inconclusive; TGFb inhibitor: 16%; ATXN2 expr inh: -28%; DT40 TDP1 no CPT: -16%; HepG2 viability: 2%

Results for COc1ccc(/C=C/C(=O)c2ccc3c4c(cccc24)CC3)cc1OC ?
DT40 TDP1 CPT: 21µM*; ATXN viability: inactive; TGFb inhibitor: inconclusive; ATXN2 expr inh: 16µM*; DT40 TDP1 no CPT: 16µM*; HepG2 viability: -56%

How did c1ccc2c(c1)sc[n+]2CCC1CCCCC1 do in these assays?
DT40 TDP1 CPT: 5µM*; TGFb inhibitor: inconclusive; DT40 TDP1 no CPT: 2.5µM*; HepG2 viability: -81%

What do the screens show for `CCCN(CCC)CC(O)Cn1cc(/C=C/C(=O)c2ccc(C)cc2)c2ccccc21` (centres undefined)?
DT40 TDP1 CPT: inconclusive; ATXN viability: inconclusive; TGFb inhibitor: inconclusive; ATXN2 expr inh: inconclusive; DT40 TDP1 no CPT: 21µM*; HepG2 viability: 8.9µM*

Results for Cc1cccnc1NC(=O)CSc1ccc2c(c1)OCCO2 ?
DT40 TDP1 CPT: -2%; ATXN viability: inactive; TGFb inhibitor: -5%; DT40 TDP1 no CPT: inconclusive; HepG2 viability: -9%

Results for CCN(CC)c1ccc(/C=N/NC(=O)Cc2nnc(NC(=O)Nc3ccccc3)s2)cc1 ?
DT40 TDP1 CPT: inconclusive; ATXN viability: inactive; TGFb inhibitor: inconclusive; ATXN2 expr inh: 0%; DT40 TDP1 no CPT: 21µM*; HepG2 viability: -157%

How did COc1ccc(NC(=O)c2ccc(Cl)nc2)cc1S(=O)(=O)N1CCOCC1 do in these assays?
DT40 TDP1 CPT: 16µM*; ATXN viability: inactive; TGFb inhibitor: -15%; DT40 TDP1 no CPT: 23µM*; HepG2 viability: 0%

What do the screens show for `O=C(CCCn1c(=S)[nH]c2cc3c(cc2c1=O)OCO3)N1CCN(c2ccccc2F)CC1`?
DT40 TDP1 CPT: inconclusive; ATXN viability: inactive; TGFb inhibitor: 13%; ATXN2 expr inh: 2%; DT40 TDP1 no CPT: 18µM*; HepG2 viability: -29%

How did CCOc1ccc(NC(=O)CN(C)C(=O)c2sccc2-c2ccccc2)cc1OCC do in these assays?
DT40 TDP1 CPT: inconclusive; ATXN viability: inactive; TGFb inhibitor: 3%; ATXN2 expr inh: -3%; DT40 TDP1 no CPT: inconclusive; HepG2 viability: -15%

How did CCOC(=O)C1(C)CCN1C(=O)c1ccoc1 (centres undefined) do in these assays?
DT40 TDP1 CPT: -18%; ATXN viability: inactive; TGFb inhibitor: -3%; ATXN2 expr inh: 2%; DT40 TDP1 no CPT: 12%; HepG2 viability: 9%

What do the screens show for `CC(=O)c1c(C)oc2ccc(N(C(=O)c3ccncc3)S(=O)(=O)c3ccc(C)cc3C)cc12`?
ATXN viability: inactive; TGFb inhibitor: -4%; ATXN2 expr inh: -11%; HepG2 viability: -23%

How did COC(=O)c1ccc(NC(=O)c2cccc(Cl)c2)o1 do in these assays?
DT40 TDP1 CPT: -16%; ATXN viability: inactive; TGFb inhibitor: 0%; ATXN2 expr inh: 3%; DT40 TDP1 no CPT: inconclusive; HepG2 viability: -32%

Results for CCCCCCC[C@@H](C/C=C/CCC(=O)O)OC ?
DT40 TDP1 CPT: -13%; ATXN viability: inconclusive; TGFb inhibitor: -1%; ATXN2 expr inh: -10%; DT40 TDP1 no CPT: -13%; HepG2 viability: -27%

How did Cc1ccccc1OCCSc1nnc(-c2cccs2)o1 do in these assays?
DT40 TDP1 CPT: -23%; ATXN viability: inactive; TGFb inhibitor: -15%; ATXN2 expr inh: 19%; DT40 TDP1 no CPT: inconclusive; HepG2 viability: -28%

Results for O=C1C2C3CCCC3=C3CCCC3C2C(=O)N1c1ccccc1Cl (centres undefined) ?
TGFb inhibitor: inconclusive; HepG2 viability: -32%

Results for Cc1noc2ncnc(N3CCN(c4cccc(C(F)(F)F)c4)CC3)c12 ?
DT40 TDP1 CPT: 12µM*; TGFb inhibitor: inconclusive; DT40 TDP1 no CPT: 8.2µM*; HepG2 viability: -25%

Results for CCOc1cc(O)c(-c2[nH]ncc2-c2nc(C)cs2)cc1CC ?
DT40 TDP1 CPT: 23µM*; ATXN viability: inactive; TGFb inhibitor: inconclusive; ATXN2 expr inh: -24%; DT40 TDP1 no CPT: 21µM*; HepG2 viability: -47%

What do the screens show for `COc1cc(Br)c(/C=C/c2ccc3cccc(O)c3n2)cc1OC`?
DT40 TDP1 CPT: 12µM*; TGFb inhibitor: inconclusive; DT40 TDP1 no CPT: 13µM*; HepG2 viability: -29%

How did COc1ccccc1C(C)NC(=O)c1cc(S(=O)(=O)N2CCCCC2)ccc1C (centres undefined) do in these assays?
DT40 TDP1 CPT: inconclusive; ATXN viability: inactive; TGFb inhibitor: 4%; DT40 TDP1 no CPT: inconclusive; HepG2 viability: 8%

What do the screens show for `CCC(C)(C)C(=O)OC1CC(C)C=C2C=CC(C)C(CCC3CC(O)CC(=O)O3)C21` (centres undefined)?
DT40 TDP1 CPT: 26µM*; DT40 TDP1 no CPT: 21µM*

Results for CCN1CCN(C(=O)C2CCCN(S(=O)(=O)c3cc(Cl)ccc3Cl)C2)CC1 (centres undefined) ?
DT40 TDP1 CPT: -22%; ATXN viability: inactive; TGFb inhibitor: 2%; ATXN2 expr inh: -3%; DT40 TDP1 no CPT: -18%; HepG2 viability: -4%

What do the screens show for `O=C(Nc1nnc(C2CC2)s1)c1n[nH]c(=O)c2ccccc12`?
DT40 TDP1 CPT: -20%; ATXN viability: inactive; TGFb inhibitor: 7%; ATXN2 expr inh: 7%; DT40 TDP1 no CPT: -5%; HepG2 viability: -12%

What do the screens show for `CN(C)c1ccc(CC(=O)N2CCCC(c3cc(C(=O)Nc4ccc5c(c4)OCO5)no3)C2)cc1` (centres undefined)?
DT40 TDP1 CPT: 16µM*; ATXN viability: inactive; TGFb inhibitor: -9%; ATXN2 expr inh: inconclusive; DT40 TDP1 no CPT: 13µM*; HepG2 viability: -17%

Results for O=C(N/N=C/c1cccnc1)c1cc(-c2ccccc2OCc2ccccc2)n[nH]1 ?
DT40 TDP1 CPT: inconclusive; ATXN viability: inactive; TGFb inhibitor: -7%; ATXN2 expr inh: -3%; DT40 TDP1 no CPT: 23µM*; HepG2 viability: -2%
